Experimental data published in the supplement of paper PMC10515830.
Counter-ions that a name gives are not always drawn.

How the values were obtained:
Conditions in all cases: 10 µM; exposure time 6 h
[1] = tested on: Danio rerio larvae (5 dpf); test: difference in excitability vs DMSO (percentage points); higher = more excitable than DMSO
In short: (§1)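 Wild-type zebrafish larvae at 5 dpf were kept in 96-well plates and exposed for 6 h to 100 µL egg water holding library compound at a final concentration of 10 µM. From 3 h into exposure, the plates were held at 28.5 ℃ and photographed every 6 s through a 3-h programme of moving lines and 100 ms, 400Hz tones. Each behaviour was scored by Z-LaP Tracker, a DeepLabCut model, and averaged over 48 larvae per compound. Every value gives the compound mean minus the vehicle control mean, in percentage points.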

[2] = tested on: Danio rerio larvae (5 dpf); test: difference in startle response vs DMSO (percentage points); higher = stronger startle than DMSO
In short: as §1

[3] = tested on: Danio rerio larvae (5 dpf); test: difference in activity during first hour vs DMSO (percentage points); higher = more activity than DMSO
In short: as §1

[4] = tested on: Danio rerio larvae (5 dpf); test: difference in habituation to acoustic stimuli vs DMSO (percentage points); higher = more habituation than DMSO
In short: as §1

[5] = tested on: Danio rerio larvae (5 dpf); test: difference in combined optomotor response to red, green and blue moving lines vs DMSO (percentage points); higher = stronger optomotor response than DMSO
In short: as §1

Structure (SMILES)	difference in excitability [1]	difference in startle response [2]	difference in activity during first hour [3]	difference in habituation to acoustic stimuli [4]	difference [5]
CC(CN(C)C)CN1c2ccccc2CCc2ccccc21 (stereo not given) [Trimipramine (maleate)]	12.5	-3.72	-0.632	-5.79	0.935
CC(=O)[C@H]1CC[C@H]2[C@@H]3CCC4=CC(=O)CC[C@]4(C)[C@H]3CC[C@]12C [Progesterone]	3.92	-7.45	-21.2	-12.3	-17.3
Cc1ccc(=O)n(-c2ccccc2)c1 [Pirfenidone]	-2.03	3.37	0.0618	2.62	8.23
CCNC(=O)[C@@H]1CCCN1C(=O)[C@H](CCCNC(=N)N)NC(=O)[C@H](CC(C)C)NC(=O)[C@@H](CC(C)C)NC(=O)[C@H](Cc1ccc(O)cc1)NC(=O)[C@H](CO)NC(=O)[C@H](Cc1c[nH]c2ccccc12)NC(=O)[C@H](Cc1c[nH]cn1)NC(=O)[C@@H]1CCC(=O)N1 [Leuprorelin (acetate)]	16.2	-0.397	-3.87	1.37	4.92
CN(N=O)C(=O)N[C@@H](C=O)[C@@H](O)[C@H](O)[C@H](O)CO [Streptozotocin]	-0.24	-1.97	-9.76	-6.76	-1.53
NS(=O)(=O)c1cc(C2(O)NC(=O)c3ccccc32)ccc1Cl (stereo not given) [Chlorthalidone]	-10	0.0654	5.83	3.4	-3.83
CC[C@H](C)[C@@H]1NC(=O)[C@H](Cc2ccc(O)cc2)NC(=O)[C@@H](N)CSSC[C@@H](C(=O)N2CCC[C@H]2C(=O)N[C@@H](CC(C)C)C(=O)NCC(N)=O)NC(=O)[C@H](CC(N)=O)NC(=O)[C@H](CCC(N)=O)NC1=O [Oxytocin (acetate)]	-2.14	1	-5.61	2.03	4.29
Clc1ccc2nsnc2c1NC1=NCCN1 [Tizanidine (hydrochloride)]	1.85	4.3	-8.71	1.04	-0.822
CCOC(=O)c1ncn2c1CN(C)C(=O)c1cc(F)ccc1-2 [Flumazenil]	3.25	7.64	0.681	2.54	3.91
C[C@H](Cc1cc2c(c(C(N)=O)c1)N(CCCO)CC2)NCCOc1ccccc1OCC(F)(F)F [Silodosin]	15.3	3.54	3.31	-5.47	4.97
O=C1Cc2cc(CCN3CCN(c4nsc5ccccc45)CC3)c(Cl)cc2N1 [Ziprasidone (hydrochloride hydrate)]	26.8	5.81	11.2	-6.75	5.5
CNCC(=O)OCc1cccnc1N(C)C(=O)OC(C)[n+]1cnn(C[C@](O)(c2cc(F)ccc2F)[C@@H](C)c2nc(-c3ccc(C#N)cc3)cs2)c1 (stereo not given in full) [Isavuconazonium (sulfate)]	28.4	4.1	-13.1	-2.82	-5.6
C[C@]12CC[C@@H]3c4ccc(O)cc4C[C@@H](CCCCCCCCC[S+]([O-])CCCC(F)(F)C(F)(F)F)[C@H]3[C@@H]1CC[C@@H]2O (stereo not given in full) [Fulvestrant]	1.25	0.684	-0.447	1.81	1.43
O=C(O)CCCc1ccccc1 [Sodium 4-Phenylbutyrate]	-1.36	2.31	-3.38	1.43	5.24
CCC[C@H](N[C@@H](C)C(=O)N1[C@H](C(=O)O)C[C@@H]2CCCC[C@@H]21)C(=O)OCC [Perindopril]	1.68	3.45	15	-4.9	1.2
O=S(=O)(O)CCS [Mesna]	-4.43	2.29	12.8	-1.88	6.5
Cc1cc(Nc2ncc(Cl)c(Nc3ccccc3S(=O)(=O)C(C)C)n2)c(OC(C)C)cc1C1CCNCC1 [Ceritinib]	23.6	-3.09	-7.86	-6.25	-1.6
C[C@@H]1NC(=O)[C@@H](N)CNC(=O)[C@H](C2CCNC(=N)N2)NC(=O)/C(=C/NC(N)=O)NC(=O)[C@H](CNC(=O)CC(N)CCCN)NC1=O.N=C1NCC[C@H]([C@@H]2NC(=O)/C(=C/NC(N)=O)NC(=O)[C@H](CNC(=O)C[C@@H](N)CCCN)NC(=O)[C@H](CO)NC(=O)[C@@H](N)CNC2=O)N1 [Capreomycin (sulfate)]	19.5	3.05	-0.814	2.2	3.54
O=C1c2c(O)ccc(O)c2C(=O)c2c(NCCNCCO)ccc(NCCNCCO)c21 [Mitoxantrone (hydrochloride)]	8.92	-11.2	-16.2	-16	-15.4
CCN1CC(CCN2CCOCC2)C(c2ccccc2)(c2ccccc2)C1=O (stereo not given) [Doxapram (hydrochloride hydrate)]	1.64	-4.79	16.8	-5.51	1.89
Clc1ccc(CCC(Cn2ccnc2)Sc2c(Cl)cccc2Cl)cc1 (stereo not given) [Butoconazole (nitrate)]	9.05	-10.1	-20.7	-10.8	-16.7
CC(=O)Oc1c(C)cc(OCC(O)CNC(C)C)c(C)c1C (stereo not given) [Metipranolol (hydrochloride)]	1.28	4.21	-3.92	5.42	0.513
Cc1[nH]c2ccccc2c1CCNCc1ccc(/C=C/C(=O)NO)cc1 [Panobinostat]	7	-4.96	-8.62	3.43	1.65
CCc1ccc(CCOc2ccc(CC3SC(=O)NC3=O)cc2)nc1 (stereo not given) [Pioglitazone (hydrochloride)]	12.4	-4.66	-15.3	6.03	3.69

Structure (SMILES)	difference in excitability [1]	difference in startle response [2]	difference in activity during first hour [3]	difference in habituation to acoustic stimuli [4]	difference [5]
CC(=O)OCC(=O)[C@@]1(O)CC[C@H]2[C@@H]3CCC4=CC(=O)CC[C@]4(C)[C@H]3C(=O)C[C@@]21C [Cortisone Acetate]	2.07	-1.29	1.26	3.11	-0.38
Oc1ncnc2[nH]ncc12 [Allopurinol]	0.512	-2.34	-0.131	0.54	1.46
CCOC(=O)O[C@]1(C(=O)COC(=O)CC)CC[C@H]2[C@@H]3CCC4=CC(=O)C=C[C@]4(C)[C@H]3[C@@H](O)C[C@@]21C [Prednicarbate]	10.3	3.6	-2.36	-0.38	-0.877
CC(C)C(=O)Oc1ccc(CO)cc1[C@H](CCN(C(C)C)C(C)C)c1ccccc1 [Fesoterodine (fumarate)]	4.21	-11.4	2.92	-7.33	-6.79
CCN(CC)CC(=O)Nc1c(C)cccc1C [Lidocaine]	4.55	-4.05	10.3	-4.04	1.72
O=C(O)CSc1nnc(Br)n1-c1ccc(C2CC2)c2ccccc12 [Lesinurad]	1.61	2.63	12.5	-0.00375	2.41
CC1COc2c(N3CCN(C)CC3)c(F)cc3c(=O)c(C(=O)O)cn1c23 (stereo not given) [Ofloxacin]	5.76	3.75	9.1	-0.318	1.41
CC(=O)N[C@@H](CS)C(=O)O [N-acetyl-L-Cysteine]	-2.2	3.63	14.1	-5.17	-0.176
Nc1nc(Cl)nc2c1ncn2[C@H]1C[C@H](O)[C@@H](CO)O1 [Cladribine]	-6.72	-0.563	-3.5	-0.582	8.45
CC[C@H](C)[C@H](N)C1=N[C@H](C(=O)N[C@@H](CC(C)C)C(=O)N[C@H](CCC(=O)[O-])C(=O)N[C@H](C(=O)N[C@H]2CCCCNC(=O)[C@H](CC(N)=O)NC(=O)[C@@H](CC(=O)[O-])NC(=O)[C@H](Cc3cnc[nH]3)NC(=O)[C@@H](Cc3ccccc3)NC(=O)[C@H]([C@@H](C)CC)NC(=O)[C@@H](CCCN)NC2=O)[C@@H](C)CC)CS1.[Zn+2] [Bacitracin (zinc)]	20.6	-4.52	30.1	-11	-7.98
CC(C)(C)NC(=O)[C@@H]1C[C@@H]2CCCC[C@@H]2CN1C[C@@H](O)[C@H](Cc1ccccc1)NC(=O)[C@H](CC(N)=O)NC(=O)c1ccc2ccccc2n1 [Saquinavir (mesylate)]	9.2	-1.02	0.593	0.0845	-1.01
CO[C@H]1/C=C/O[C@@]2(C)Oc3c(C)c(O)c4c(c3C2=O)C2=NC3(CCN(CC(C)C)CC3)NC2=C(NC(=O)/C(C)=C\C=C\[C@H](C)[C@H](O)[C@@H](C)[C@@H](O)[C@@H](C)[C@H](OC(C)=O)[C@@H]1C)C4=O [Rifabutin]	10.6	-5.26	2.31	3.31	3.55
CC(COc1ccccc1)N(CCCl)Cc1ccccc1 (stereo not given) [Phenoxybenzamine (hydrochloride)]	4.28	2.85	18.5	-1.54	2.87
CN1CCN(C2=Nc3cc(Cl)ccc3Nc3ccccc32)CC1 [Clozapine]	9.35	-11.3	37.7	-6.72	5.08
CC1=NN(c2ccccc2)C(=O)C1	2.26	-0.112	-1.37	-1.34	4.56
Cc1ccc(C(=O)c2ccc(CC(=O)O)n2C)cc1 [Tolmetin (sodium salt hydrate)]	-2.25	2.51	13.8	1.94	7.94
NC(=O)N1c2ccccc2CC(=O)c2ccccc21 [Oxcarbazepine]	-3.21	8.33	10.1	0.525	8.73
Nc1nc(Cl)nc2c1ncn2[C@@H]1O[C@H](CO)[C@@H](O)[C@@H]1F [Clofarabine]	-0.183	-0.201	0.725	2.7	1.77
Cc1onc(-c2c(Cl)cccc2Cl)c1C(=O)N[C@@H]1C(=O)N2[C@@H]1SC(C)(C)[C@@H]2C(=O)O [Dicloxacillin (sodium salt hydrate)]	9.09	-2.02	8.63	-4	0.484
CC(C)Cn1cnc2c(N)nc3ccccc3c21 [Imiquimod]	-4.08	8.27	-15	-2.3	-3.49
COc1ccc2cc(C(C)C(=O)O)ccc2c1 (single isomer, unassigned; (+)) [(+)-Naproxen]	3.24	2.79	-2.88	2.25	-3.32
C[C@H]1C[C@H]2[C@@H]3CCC4=CC(=O)C=C[C@]4(C)[C@@]3(F)[C@@H](O)C[C@]2(C)[C@@]1(O)C(=O)CO [Betamethasone]	19.9	8.22	-16.1	3.7	5.5
C[C@]12CC[C@@H]3c4ccc(OS(=O)(=O)O)cc4CC[C@H]3[C@@H]1CCC2=O [Estropipate]	1.84	-3.42	-3.25	-2.86	-4.79
